Test results reported in ChEMBL document CHEMBL4513216, “Probing the Open Global Health Chemical Diversity Library for Multistage-Active Starting Points for Next-Generation Antimalarials” (ACS Infect Dis, 2020).
About 8,600 (12%) of roughly 69,000 compounds showed an effect of 50% or more. This is one part of a sample in which strong results are shown more often than they occur.

System: Plasmodium berghei
Experiment: Screen against P. berghei liver stage (PbLuc), transformed with Luciferase, at 10uM
Format: functional, HepG2
Details: tested at 10 uM

Point of comparison: Cc1noc(C)c1CNC(C(=O)N1CCOCC1)C(C)C (configuration not stated), INHIBITION 22.2%. Against it:
- CC(C)Cc1nnc(NCc2ccsc2)o1 — lower, -54.5%
- c1cc(CNc2nnc(Cc3ccsc3)o2)cs1 — lower, -86.6%
- CC(C)(C)Cc1nnc(NCc2ccsc2)o1 — higher, 53.4%
- COc1ccc(OC)c(C(C(=O)O)N2CCSCC2)c1 (configuration not stated) — lower, 17%
- CC(c1cccc(Cl)c1)N(C)CCS(=O)(=O)CCC(N)=O (configuration not stated) — higher, 37.8%
- CC(c1ccc(F)c(F)c1)N(C)CCS(=O)(=O)CCC(N)=O (configuration not stated) — higher, 41.5%
- Cc1ccc(C(C)N(C)CCS(=O)(=O)CCC(N)=O)cc1 (configuration not stated) — higher, 56.3%
- NC(=O)NC(=O)CCN1CCN(CC2CC2)c2ccccc21 — higher, 62.4%
- CNC(=O)NC(=O)CN1CCN(CC2CC2)c2ccccc21 — higher, 46.4%
- COCCC(=O)N1CCN(CC2CC2)c2ccccc21 — lower, 14.9%
- NC(=O)CN1CCN(CC2CC2)c2ccccc21 — higher, 58.7%
- O=C(NCCCC(=O)N1CCN(CC2CC2)c2ccccc21)C1CC1 — higher, 22.8%
- NC(=O)NC(=O)CN1CCN(CC2CC2)c2ccccc21 — higher, 35.3%
- CN1CCC2(CCN(Cc3nccs3)CC2)C1=O — lower, 7.15%
- O=C(NCC1CC1)C1CCC2(CCN(C(=O)c3ccco3)CC2)O1 (configuration not stated) — lower, -25.8%
- CN(C(=O)CCc1nc(C2CC2)no1)c1cc(C#N)c2ccccc2n1 — higher, 23.1%
- O=C(c1ccc(S(=O)(=O)N2CCNCC2)cc1)N1CCCC(O)C1 (configuration not stated) — lower, 13.3%
- CCCc1noc(CN2CCN(c3nccs3)CC2)n1 — lower, -4.16%
- Cc1cc(C2CCCN2Cc2ccc(S(=O)(=O)N3CCCC3)o2)on1 (configuration not stated) — lower, 19.2%
- CCC1c2ccccc2CCN1CCCS(C)(=O)=O (configuration not stated) — higher, 50.6%
- CCC1c2ccccc2CCN1CCNS(C)(=O)=O (configuration not stated) — lower, 18%
- CCCC1c2ccccc2CCN1CCS(C)(=O)=O (configuration not stated) — higher, 22.8%
- Cc1nn(-c2ccccc2)c2nc(C(C)(C)CN3CCN(C)CC3)[nH]c12 — lower, 8.08%
- CC(C)CC(CNC(=O)NCc1cc[nH]n1)N1CCOCC1 (configuration not stated) — higher, 52%
- Cc1noc(C)c1CC(=O)NCC(C(C)C)N1CCOCC1 (configuration not stated) — higher, 58.2%
- Cc1noc(C)c1CC(=O)NCC(C)N1CCOCC1 (configuration not stated) — higher, 46.1%
- Cc1noc(C)c1CC(=O)NCC(CC(C)C)N1CCOCC1 (configuration not stated) — higher, 62.8%
- Cc1noc(C)c1C(=O)NCCN1CCOCC1 — lower, -27.8%
- Cc1noc(C)c1CC(=O)NCCc1cccs1 — lower, -26.9%
- O=C(NCc1cc[nH]n1)NCC(c1ccccc1)N1CCOCC1 (configuration not stated) — lower, 15.8%
- CC(C)C(CNC(=O)NCc1cc[nH]n1)N1CCOCC1 (configuration not stated) — lower, -1.6%
- Cc1cc(NC(=O)NCC(CC(C)C)N2CCOCC2)n(C)n1 (configuration not stated) — lower, -0.113%
- CCC(CNC(=O)Cc1c(C)noc1C)N1CCCC1 (configuration not stated) — higher, 57.3%
- Cc1noc(C)c1CC(=O)NCCN1CCN(S(C)(=O)=O)CC1 — lower, -47.8%
- Cc1cc(NC(=O)CN2CCCC2c2c(C)nn(C)c2C)on1 (configuration not stated) — lower, 5.03%
- Cc1noc(C)c1-c1nc(C2CCCN(C(=O)C(C)C)C2)ccc1CO (configuration not stated) — higher, 48.1%
- CC(=O)N(Cc1ncc(C)o1)C1CCN(Cc2nccn2C)C1 (configuration not stated) — lower, 11.45%
- CC(=O)N1[C@H](Cn2cncn2)C[C@@H]2CN(CC3CC3)CC[C@@H]21 — lower, -1.83%
- COc1ccccc1C(=O)N1C[C@@H]2CCCCN(CC(N)=O)[C@@H]2C1 — lower, 9.05%
- COCCCNS(=O)(=O)c1ccc(N2CCCCS2(=O)=O)cc1 — higher, 73.4%
- COCCCNS(=O)(=O)c1cccc(CSC)c1 — lower, -15.7%
- CC(NCCCn1cccn1)c1ccc(N2CCCS2(=O)=O)cc1 (configuration not stated) — lower, 5.58%
- CCOc1ccc(NC(=O)N(C)Cc2cnn(C)c2)c(C)c1 — lower, 11.9%
- Cc1nc2c(c(C)c1CC(=O)NCc1cccs1)c(=O)[nH]n2C — lower, -0.219%
- O=c1n(Cc2cccc(F)c2)nc2ncccn12 — lower, -31.7%
- Cc1ccoc1C(=O)N1C[C@@H](OCC2CC2)[C@H]2OCCC[C@H]21 — higher, 55.2%
- Cc1ccoc1C(=O)N1C[C@@H](OCC2CCOCC2)[C@H]2OCCC[C@H]21 — higher, 57.1%
- Cc1ccc(C(=O)N2C[C@@H](OCC3CCOCC3)[C@H]3OCCC[C@H]32)o1 — higher, 41.5%
- Cc1ccoc1C(=O)N1C[C@H](OCC2CC2)[C@H]2OCCC[C@H]21 — lower, -31%
- Cc1ccoc1C(=O)N1CCO[C@H]2[C@H](OCC3CCOCC3)CC[C@@H]21 — lower, -0.182%
- Cc1ccoc1C(=O)N1C[C@H](OCc2cccnc2)[C@H]2OCCC[C@H]21 — higher, 33.4%
- CN(C)CCN1CCc2c(nnn2C)C1COCc1ccccc1 (configuration not stated) — lower, -4.98%
- CCc1[nH]ncc1C(=O)N1CCCC(n2ccnc2C)C1 (configuration not stated) — lower, 7.12%
- O=C1CC2(CCN(CCO)C2)CN1c1cccc(F)c1 (configuration not stated) — lower, -9.02%
- CN(C)C(=O)N1CCC2(CC(=O)N(c3cccc(C#N)c3)C2)C1 (configuration not stated) — lower, 7.65%
- O=C1CC2(CCN(Cc3cccs3)C2)CN1c1cccc(F)c1 (configuration not stated) — higher, 59.2%
- CCOCC(=O)N1CCCC2(CCN(c3ccccc3)C2=O)C1 (configuration not stated) — higher, 33.4%
- COCC(=O)N1CCC2(CC(=O)N(c3cccc(F)c3)C2)C1 (configuration not stated) — higher, 63.1%
- COCCC(=O)N1CCCC2(CCN(c3ccccc3)C2=O)C1 (configuration not stated) — lower, -3.58%
- N#Cc1cccc(N2CC3(CCN(C(=O)NC4CC4)C3)CC2=O)c1 (configuration not stated) — higher, 33.4%
- O=C(Cc1ccccc1)N1CCC2(CC(=O)N(c3cccc(F)c3)C2)C1 (configuration not stated) — lower, 5.65%
- CN(C)CC(=O)N1CCC2(CC(=O)N(c3cccc(C#N)c3)C2)C1 (configuration not stated) — higher, 53.5%
- O=C1CC2(CCN(Cc3ccncc3)C2)CN1c1cccc(F)c1 (configuration not stated) — lower, -11.6%
- O=C(CC1CC1)N1CCC2(CC(=O)N(c3cccc(F)c3)C2)C1 (configuration not stated) — lower, -40.5%
- COCC(=O)N1CCCC2(CCN(c3ccccc3)C2=O)C1 (configuration not stated) — higher, 71.9%
- CC(C)c1ncc(CNC2(c3ccc(Cl)cc3)CC2)cn1 — lower, -33.4%
- O=C(NC1CCN(C2CC2)C1)c1cn(-c2ccc(F)cc2)nn1 (configuration not stated) — lower, 14.3%
- CC1CN(C(=O)c2ccn(C)c(=O)c2)c2ccccc2NC1=O (configuration not stated) — lower, -24%
- Cc1ccc(CN(C)C(=O)CN2CCCC(Cn3cncn3)C2)o1 (configuration not stated) — lower, 15.6%
- Cc1ccc(C(=O)N(C)Cc2ccc(Br)s2)c(=O)[nH]1 — higher, 37.4%
- Cc1ccc(-c2nc(CNC(C)Cn3cccn3)cs2)o1 (configuration not stated) — lower, -27.9%
- CCCc1noc(C(C)N2CCN(c3ccc(C#N)cn3)CC2)n1 (configuration not stated) — lower, 5.23%
- CC(Cn1cccn1)NC(=O)N(C)Cc1ccc(C(N)=O)cc1 (configuration not stated) — lower, 14.3%
- Cc1cccc(N2CC3(CCN(C(=O)NC(C)C)C3)CC2=O)c1 (configuration not stated) — lower, 14.6%
- CC(C)NC(=O)N1CCC2(CC(=O)N(c3cccc(F)c3)C2)C1 (configuration not stated) — lower, 7.65%
- CC(C)NC(=O)N1CCC2(CC(=O)N(c3cccc(C#N)c3)C2)C1 (configuration not stated) — higher, 66.5%
- COCCN1C[C@@H]2CC[C@H]1CN(C(=O)CCc1c(C)nn(C)c1C)C2 — higher, 27.5%
- Cn1cc(CN2C[C@@H](N3CCCC3=O)[C@H]3OCCC[C@H]32)cn1 — higher, 29%
- Cn1cc(CN2C[C@H](N3CCOCC3)[C@@H]3OCCC[C@@H]32)cn1 — higher, 54.1%
- Cn1ccnc1CN1C[C@H](N2CCOCC2)[C@@H]2OCCC[C@@H]21 — higher, 37.8%
- CC(C)c1nnc(CN2CCCC3(CC2)CN(C)C(=O)O3)o1 (configuration not stated) — higher, 23.9%
- CCOc1ccc(Cl)c(C(=O)N2CCCC(N3CCCC3)C2)n1 (configuration not stated) — higher, 23.3%
- CC(C)N(CC(N)=O)Cc1csc(COc2ccc(F)cc2)n1 — higher, 81.5%
- CCc1nc(CN(CC(N)=O)C(C)C)cs1 — higher, 22.5%
- COCc1nc(CN(CC(N)=O)C(C)C)cs1 — higher, 42%
- COc1ccc(-c2noc(CN3CCN(c4cnccn4)CC3)n2)cc1 — higher, 47%
- COC(=O)c1cccc(C(=O)N2CCN(C(=O)N(C)C)CC2(C)C)c1 — higher, 68.6%
- Cc1cc(C)cc(C(=O)N2CCN(C(=O)N(C)C)CC2(C)C)c1 — lower, 18.6%
- CN(C)C(=O)N1CCN(C(=O)c2ccc(Cl)c(Cl)c2)C(C)(C)C1 — lower, 14.1%
- CC(=O)N1CCC2(CC1)CN(C)CC[C@H]2C(F)(F)F — lower, -22.1%
- c1cc(CN2CCc3ncnc(C4CCOC4)c3CC2)ccn1 (configuration not stated) — higher, 29.8%
- O=C(c1cn(-c2ccccc2)nn1)N1CCOCC(O)C1 (configuration not stated) — lower, -28.1%
- O=C(CCc1ccccn1)NC1CCN(c2cccc(Cl)c2)C1 (configuration not stated) — higher, 46.4%
- O=C(CCc1ccccn1)NC1CCCN(C2Cc3ccccc3C2)C1 (configuration not stated) — higher, 51.1%
- O=C(CCc1nc(Cl)n[nH]1)NC1CCCN(C2Cc3ccccc3C2)C1 (configuration not stated) — higher, 35.1%
- Cn1nnnc1SC1CCCN(c2cccc(F)c2)C1=O (configuration not stated) — lower, -12.4%
- O=C(COCC(=O)N(c1ccccc1)c1ccccc1)N1CCOCC1 — lower, 13.3%
- O=C(CN1CCOCC1)N(c1ccccc1)c1ccccc1 — higher, 78.8%
- CN(CCN1CCOCC1)C(=O)CCCc1ccccc1 — lower, -57.6%
- CCOCC(=O)N1CCC2(CC1)CN(Cc1cccnc1)C(=O)CO2 — lower, -47.9%
- COCCN1CCCC(Cc2cnc(-c3c(C)nn(C)c3C)cn2)C1 (configuration not stated) — lower, -29.9%
- COCC1CN(c2ccc(C)nn2)Cc2cnn(CC3CCOCC3)c21 (configuration not stated) — lower, 13.6%
- Cc1cc2[nH]c(O)nc2cc1NCc1ccc(F)cc1 — lower, -5.64%
- COc1ccc(-c2nc3c([nH]2)CCNC3C(=O)O)c2ccc(C)nc12 (configuration not stated) — higher, 36.6%
- Cc1ccc(-c2nc3c([nH]2)CCNC3C(=O)O)c2cccnc12 (configuration not stated) — lower, -6.83%
- COc1ccc(-c2nc3c([nH]2)CCNC3C(=O)O)c2ccccc12 (configuration not stated) — higher, 55.4%
